# aSyn UTR act – Activators via SNCA 5'UTR binding, MLPCN. alpha-synuclein 5'UTR reporter, activators screen. activity score, % (tested at 7.5 µM), hits read low. actives 7.1% (n = 300,000); in the data active = activity score below about -60%
# Starred values were filed as active, the others as inactive. A selection follows.
SMILES,aSyn UTR act
Cc1ccc(-c2csc(-c3ccncc3)n2)cc1,-213*
Cc1ccc(OCCn2nc3ccccc3n2)c(C)c1,-90*
CC(=O)Oc1ccccc1-c1nc(C)nc(N(C)C(C)=O)n1,-70*
Cn1cc(/C=C(\NC(=O)c2ccccc2Cl)C(=O)NCCN2CCOCC2)c2ccccc21,-72*
Cc1ccnc(N(C(=O)c2cccs2)C(=O)c2cccs2)c1,-157*
CCN(CC)c1ccc(C2=NNC(=O)CC2C)cc1[N+](=O)[O-] (stereo not drawn),98
COc1cccc(C2C(C#N)=C(N)OC(C(C)(C)C)=C2C#N)c1 (stereo not drawn),-115*
Cc1ccc(-c2nnc(-c3ccc4c(c3)OCO4)o2)cc1,-116*
Cc1cc(SC(C)C(=O)NCC(=O)Nc2ccc(F)c(F)c2F)nc2ccccc12 (stereo not drawn),46
COc1ccc(C2CC(c3ccc(Cl)cc3)=NN2C(C)=O)cc1 (stereo not drawn),-116*
Cn1cc(/C=C/c2cc[n+](C)cc2)c2cc(Cl)ccc21,64
CC(=O)c1ccc(NC(=O)Cc2ccsc2)cc1,-79*
C/C(=N\NC(=O)OC(C)(C)C)c1ccccc1Br,-84*
COc1ccc(-c2cc(=O)c3c(O)c(OC)c(O)cc3o2)cc1,70
C=CCN1N=C(/C=C/c2ccc(OC)cc2)CCC1=O,-84*
CC(C)c1ccc(C2CC(c3ccc(Br)cc3)=NN2C(N)=S)cc1 (stereo not drawn),-97*
CO/N=C/c1ccc(Oc2ccc(C)cc2)nc1,-77*
CCOC(=O)N1CCN(C(=O)c2ccc(C#CC3(O)CCCCC3)cc2)CC1,-64*
COc1cccc(NC(=S)N/N=C2/CCCCc3ccccc32)c1,-178*
COc1ccc(N(C(=O)c2ccco2)S(=O)(=O)c2cc(OC)ccc2OC)cc1,-113*
COc1ccc(CC(=O)n2nc(-c3ccc(Cl)cc3)nc2NCc2ccco2)cc1,-105*
COc1ccccc1Oc1ccc(-c2cnc3ccccc3n2)cc1[N+](=O)[O-],-74*
O=C(/C=C/c1cccc(Cl)c1)Nc1ncccn1,-76*
CSC1=NC2(CCCCC2)CC12C=CC(=O)C=C2,-63*
COc1ccc(NC(=O)/C=C/c2ccccc2)cn1,-116*
SMILES,aSyn UTR act
Cc1ccc(C(=O)Nc2ccc3c(c2)CCC3)o1,-134*
O=C(CCS(=O)(=O)c1ccccc1)Nc1ccc(-c2nc3ccccc3s2)c(O)c1,-93*
Cc1cccc(NC(=O)c2ccc(C)c(S(=O)(=O)N3CCCCC3)c2)n1,-116*
O=C(CN1CCOCC1)Nc1ccc(C2CCCCC2)cc1,-75*
CC(C)/C=C1\CC/C(=C\c2cccnc2)C1=O,-62*
O=C(N/N=C/C=C\c1ccco1)c1cccs1,-152*
COc1ccccc1-c1cc(C(=O)Nc2cc(C)on2)no1,-146*
Cc1ccc(C(=O)CNc2ccc(C)c(Cl)c2)cc1,-68*
Oc1ccc(-c2nc3ccc4ccccc4c3c3c2CCC3)cc1O,-151*
CCc1nnc(NC(=O)C2Cc3ccccc3CN2S(=O)(=O)c2ccc(C)cc2)s1 (stereo not drawn),-81*
O=C(Nc1ccc(N2CCCC2)c(Cl)c1)c1cccs1,-114*
CC(=O)c1ccc(N/N=C(/C(N)=O)C2=NC(C)(C)Cc3ccccc32)cc1,56
CC(=O)c1ccc(NC(=O)c2ccn(C(=O)OCC(C)C)n2)cc1,-86*
CCN(CC)c1ccc(NC(=O)CCCCC(=O)Nc2ccc(N(CC)CC)cc2)cc1,63
COc1cc(NC(=O)CCc2ccccc2)nc(OC)n1,-71*
O=C(Nc1cccnc1)c1cnc2ccccc2n1,-73*
Cc1[nH]c2ccccc2c1C(=O)CSc1ccccn1,-68*
CC(/C=N/NC(=O)c1ccccc1C)=C\c1ccccc1,-136*
CC(=O)N(c1nnc(-c2cccc(C)c2)s1)C1CCCC1,-160*
CC(C)OC(=O)c1cc2ccccc2[nH]1,-84*
C=Cc1cccc(NC(=O)COc2ccccc2)c1,-107*
S=C1NC2=C(CCCC2=C2SCCS2)C(c2ccccc2)N1 (stereo not drawn),-324*
C/C(=N\NC(=O)CSc1nc(C)[nH]c1[N+](=O)[O-])c1ccc(F)cc1,-109*
Cc1cn(-c2ccc(Br)cc2)[nH]c1=O,-79*
N/C(=N\OC(=O)c1ccccc1)c1ccncc1,-122*
SMILES,aSyn UTR act
CCCCSc1nnc2c(n1)[nH]c1ccccc12,-135*
O=[N+]([O-])c1cc(Cl)cc(/C=N/Nc2nc3ccccc3s2)c1O,-78*
O=C(c1ccc(-c2ccccc2Cl)o1)N1CCN(S(=O)(=O)c2cccs2)CC1,-114*
CCNC(=O)NC(=O)COC(=O)c1ccccc1SCC(=O)NC(=O)NCC,-122*
O=C(NC1CCCCC1)N1CCc2ccccc21,-111*
COc1ccc(C(=O)N/N=C(/C)c2cccc(NC(=O)c3ccccc3F)c2)cc1,-79*
COc1ccc(/C=C/C(=O)CCC(=O)O)cc1,-78*
CC1CCN(C(=S)Nc2ccc(SC(F)F)cc2)CC1,-143*
O=c1oc2ccc3ccccc3c2cc1-c1nc2ccccc2o1,-87*
COc1ccc(NC(=O)/C(C#N)=C\c2cc(C)n(-c3ccc4c(c3)OCO4)c2C)cc1,-107*
c1cn2cc(CSC3CCCCC3)nc2s1,-130*
O=C(Nc1ncccc1Cl)C1COc2ccccc2O1 (stereo not drawn),-107*
CC(CNC(=O)c1ccccc1Cl)c1ccccc1 (stereo not drawn),-111*
Cc1cc(NC(=O)C(=O)c2cn(C)c3ccccc23)no1,-72*
Cc1ccc(OCc2nc(-c3ccccc3)no2)c(C)c1,-212*
CC(C)CN=c1cc(-c2ccccc2)oc2ccc(Cl)cc12,-123*
Cc1occc1C(=O)Nc1ccc2c(c1)OCO2,-144*
COc1cccc(/C=N/Nc2ccc(C(=O)O)cc2)c1O,113
CN(C)c1ccc(NC(=O)c2ccc(N3CCOCC3)nc2)cc1,-62*
CCOC(=O)/C(C#N)=C/C=C1/C=CC=CN1C,-63*
CCN(CC)CCCNc1ccc(-c2nnc(-c3ccc(OCC(C)C)cc3)o2)cn1,121
Cc1ccnc(NC(=O)CCCc2ccccc2)c1,-182*
Fc1ccc(-c2nc3c(Cl)cc(C(F)(F)F)cn3c2Cl)cc1,-111*
Cc1cc(C)cc(NS(=O)(=O)c2ccc(-c3cnc(C4CC4)o3)cc2)c1,93
O=C(O)c1cccc(N/N=C/c2cc(Br)cc(Br)c2O)c1,-232*
SMILES,aSyn UTR act
O=C(NCc1ccccc1)C1=C[C@@H](c2csc3ccccc23)C[C@@H](OCCCCO)O1,95
CCCOC(=O)/C(=C\C=C\c1ccco1)NC(=O)c1ccccc1,-86*
Cc1ccccc1OCC(=O)Nc1cccc(C(=O)O)c1,105
Nc1nn(-c2ccccc2)c(N)c1N=Nc1ccccc1,-106*
CNc1nc(-c2ccc3c(c2)CCN3C(=O)c2ccccc2F)cs1,-90*
COc1ccc(N2CCN(C(=O)c3ccc(Cn4c(=S)[nH]c5ccc(N6CCOCC6)cc5c4=O)cc3)CC2)cc1,-111*
COC(=O)c1ccc(NC(=O)CSc2ccccc2)cc1,-129*
CN(Cc1nccs1)C(=O)c1ccc2nc(Cc3ccccc3F)oc2c1,-131*
O=C(CN1CCN(Cc2ccccc2Cl)CC1)N/N=C/C=C/c1ccco1,-77*
Clc1ccc(SCc2cn3cccnc3n2)cc1,-64*
Cc1nnc(SCCC(=O)Nc2nc(-c3ccccc3)ns2)s1,-86*
CCOC(=O)C(C)On1c(-c2cccc(Cl)c2)nc2ccc([N+](=O)[O-])cc21 (stereo not drawn),-62*
CCCn1cnc2c(cnn2-c2ccc(F)cc2)c1=O,-115*
